HCMV inh: blocks human cytomegalovirus replication | HFF cells, HCMV-luciferase reporter, 72 h; active compounds read low | activity change, negative = inhibition, % at 57.5 µM | 410,000 tested, 4.5% active | AID 1259415; in the data active = activity change below about -60%; inconclusive = no clear call, values can overlap the other calls; inactive = above about -39%
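HFF cells seeded 16 h at 37C, treated with compounds, infected with luciferase-reporter HCMV at MOI 1 PFU/cell; luciferase read at 72 h post infection, normalized to buffer-only and Salinomycin controls.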
LASV entry inh: inhibitors of Lassa virus binding or cell entry | Lassa virus pseudotype entry inhibition, cell reporter | Potency, µM (doses to about 37.9 µM), without a hit: at the top dose activity change, negative = inhibition, hits mostly inhibitors | 300,000 tested, 1.2% active; calls by dose curve; tested in HEK293 cells; note: potency is the fitted concentration of half-maximal effect; nearly all actives have a fitted effect of over 50% in size
HCV inhibitor: blocks hepatitis C virus; Huh7.5.1 HCVcc-Cre infection, luciferase reporter, 44 h; Potency, µM (highest dose often 41.8 µM), without a hit: at the top dose activity change, negative = inhibition, most hits filed as inhibitors; 340,000 tested, 3.4% active; AID 651820; active = well fitted inhibition curve with a large enough effect; inconclusive = small, poorly fitted or top-dose-only effect, or another doubt; inactive = no such curve, though single readings can be large or run the other way; note: potency is the fitted concentration of half-maximal effect
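Seed cells (1,000/well) for 4 h; treat with compound and infect with HCVcc-Cre, moi about 0.5. Incubate 44 h, then detect luciferase activity.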
FMDV antiviral: foot and mouth disease virus antiviral activity; 410,000 tested, 1.2% active; Potency, µM (titrated, usually from 57.9 µM), inactives show at the highest dose activity change, negative = inhibition, actives largely listed as inhibitors; FMDV antiviral cell-based qHTS; calls by dose curve; tested in HEK293T cells; note: read-out not given here; potency is the fitted concentration of half-maximal effect; nearly all actives have a fitted effect of over 45% in size
Marburg entry inh: blocks Marburg virus binding to or entry into cells; 300,000 tested, 1.8% active; Potency, µM (top dose mostly 37.8 µM), without a hit: at the highest dose activity change, negative = inhibition, most hits filed as inhibitors; Marburg virus pseudotyped entry inhibition, cell reporter; calls by dose curve; tested in HEK293 cells; note: potency is the fitted concentration of half-maximal effect
* = called active by the depositor; ? = inconclusive; / = no result shown; ! = repeats disagree; [ ] = dose if it differs, or a comment. A selection: hits, their analogues and other compounds. The true share with any hit is near 7.9%. % is set by controls: 0 for no effect and ±100 for the full control effect.

SMILES	HCMV inh	LASV entry inh	HCV inhibitor	FMDV antiviral	Marburg entry inh
CC(C)c1ccc(/C=N/NC(=O)c2nnn(-c3nonc3N)c2CN2CCOCC2)cc1	-14.3	/	-18.7%	-23.1%	/
O=C(CCCn1c(=O)[nH]c2cc(Cl)ccc2c1=O)NCCCN1CCCC1	8.6	21.7%	12.4%	-2.3%	11.1%[46.1 µM]
COc1ccccc1-c1c(C)nn2c(N3CCC(C)CC3)cc(C)nc12	-27.6	-11.2%[46.1 µM]	10µM*	25.1µM*	?
CCOC(=O)c1c(C)[nH]c(C)c1S(=O)(=O)NCC(=O)N(C)c1ccc(C)c(C)c1	42.0	4.8%[46.1 µM]	/	25.5%	/
CCOC(=O)N/N=C/c1ccc(N(CC)CC)cc1O	24.0	4.47µM*	3.55µM*	31.8%	?
O=C(O)c1nn(CCOc2c(Cl)cccc2Cl)c(=O)c2ccccc12	-74.7*	?	11.5%	-3.2%	?
COc1ccc(C(=O)Oc2c(CN3CCOCC3)cc(Cl)c3cccnc23)cc1	-75.1*	-21.8%	12.6µM*	-24.5%	?
O=C1c2ccccc2C(=O)C1c1ccc(Br)cc1	-32.1	-1.8%[46.1 µM]	4.8%	27.3%	?
Nc1ncnc2c1ncn2[C@@H]1O[C@H](COP(=O)(O)OP(=O)(O)OC[C@H]2OC(O)[C@H](O)[C@@H]2O)[C@@H](O)[C@H]1O (stereo not given in full)	/	/	/	7.6%	/
COc1ccc(/C(C)=N/OCC(=O)N=Nc2c(O)[nH]c3ccc(Br)cc23)cc1	-19.4	-2.2%	?	39.8µM*	?
O=c1c2sc3nc(N4CCOCC4)c4c(c3c2ncn1-c1ccccc1)CCCC4	-63.7*	?	10µM*	?	?
CCOC(=O)c1sc(NC(=O)Nc2ccccc2F)nc1C	?	?	-7.9%	?	2.24µM*
S=C(NNc1nc(Nc2ccccc2)nc(N2CCCCC2)n1)NC1CCCCC1	-32.5	-5.8%	?	-14.5%	10µM*
Cc1ccc(-c2nc(CN3CCN(C(=O)C4CCCO4)CC3)cs2)cc1 (stereo not given)	-71.3*	?	/	?	17.8µM*
CCOc1ccc(OCc2cccc(C(=O)Nc3ccc(CN4CCCCC4)cc3)c2)cc1	28.4	?	?	0.0%	6.51µM*
COc1ccc(NC(=O)N2c3ccc(OC)cc3[C@@H](NC(=O)OCc3ccccc3)[C@H](C)[C@H]2c2ccccc2)cc1	3.3	/	/	/	/
CN1CCN(c2nnc(-c3ccc(Cl)cc3)c3ccccc23)CC1	?	/	?	-26.3%	/
CCN(CC)S(=O)(=O)c1ccc2c(c1)c(=O)c(C(=O)NCc1ccc3c(c1)OCO3)cn2C	/	4.1%	1.3%[0.335 µM]	/	13.3%
Cn1nnc2c(N3CCN(c4cccc(Cl)c4)CC3)ncnc21	3.2	?	/	0.0%	/
O=C1C2C3CCC(CC3)C2C(=O)N1c1ccccc1 (stereo not given)	-6.6	-9.5%[46.1 µM]	5.4%	-19.5%	6.2%[46.1 µM]
O=C(Nc1nc2c(F)cccc2s1)c1ccc(S(=O)(=O)N2CCCc3ccccc32)cc1	-3.2	?	/	?	/
Cc1ccccc1NC(=O)CSc1nc(-c2ccccc2)cn1-c1ccccc1F	-21.0	?	/	-1.4%	/
O=C(Nc1ccc2c(c1)CCCN2C(=O)c1cccs1)c1cccc(C(F)(F)F)c1	-70.3*	?	/	?	/
O=C(Nc1ccc(N2CCOCC2)cc1)c1ccc(COc2ccccc2)cc1	-73.5*	11.5%[46.1 µM]	?	-27.0%	?
CCN(CC)c1ccc2nc3ccc(N)cc3[n+](-c3ccccc3)c2c1	/	8.91µM*	5.01µM*	?	?
SMILES	HCMV inh	LASV entry inh	HCV inhibitor	FMDV antiviral	Marburg entry inh
CCOc1ccc(C(=O)N/N=C/c2ccccc2[N+](=O)[O-])cc1	10.3	?	-25.2%	?	11.6µM*
COc1cc(SC)ccc1C(=O)Nc1ccc(C)cc1	54.3	?	?	2.0%	-11.6%[46.1 µM]
C/C=C(\C)C(=O)NCCN1Cc2ccccc2OC(c2ccccc2OC)C1 (stereo not given)	/	/	/	16.5%	/
Cc1ccc(N(C)S(=O)(=O)c2cccc(C(=O)Nc3ccc(C)cn3)c2)cc1	-23.4	?	?	39.8µM*	?
COc1ccc(-n2c(C)nc3c(cnn3-c3ccc(Cl)cc3)c2=O)cc1	-76.8*	-8.0%	?	?	?
Cc1ccc(-c2nnc(-c3ccccc3)c(-c3ccccc3)n2)cc1	?	-20.3%	-6.5%	-5.2%	-0.4%
CCOC(=O)c1cc(C#N)c(Oc2ccccc2)nc1-c1ccccc1	-40.0	-27.6%	?	-26.7%	-22.2%
CC(C)(C)OC(=O)N1CCN(C(=O)Cn2cc(CCO)nn2)CC1	64.2	/	9.5%	-2.2%	/
Cc1ccc(NC(=O)CSc2nc(-c3cccs3)nc3cc(=O)[nH]n23)cc1	-3.0	12.1%[46.1 µM]	/	-16.6%	/
O=c1c2ccccc2nc(/C=C/c2ccc(O)cc2)n1CCc1ccccc1	?	9.2µM*	12.6µM*	35.5µM*	?
O=S(=O)(c1ccc(F)cc1)N1CCCC(c2nc(-c3ccc(F)cc3)no2)C1 (stereo not given)	-6.5	/	?	-28.7%	/
COC(=O)c1cc(S(=O)(=O)NCc2ccc3c(c2)OCO3)cn1C	1.2	-4.2%[46.1 µM]	11.8%	31.5%	14.7%[46.1 µM]
COc1cc(Nc2ncc3c(n2)CCN(C(=O)Nc2ccc(C(C)C)cc2)C3)cc(OC)c1OC	?	/	/	-18.5%	/
COc1cc(-c2noc(C)c2/C=C/c2ccc(N)cc2)cc(OC)c1OC	-83.3*	/	?	-3.3%	/
O=C(Nc1ccccc1C(=O)Nc1nnc(C(F)(F)F)s1)c1ccccc1Cl	-102.7*	?	11.2µM*	?	?
CC(C)NC(=O)COc1ccc(S(=O)(=O)N(C)Cc2ccccc2)cc1	-16.9	/	-27.6%	?	/
Cc1cc(C(=O)CSc2nc(N)cc(=O)[nH]2)ccc1F	-23.0	/	-16.2%	-25.0%	/
COc1ccc(Cc2nc3ccccc3n2Cc2ccccc2F)cc1	-11.9	-26.1%[46.1 µM]	/	-28.5%	?
Cc1cc(C)n(-c2ccc(C(=O)OCC(=O)N(CC(C)C)C3CCS(=O)(=O)C3)cc2)n1 (stereo not given)	-86.5*	-2.2%	-3.0%	20.9%	21.3%
COc1oc(C(=O)NC2CCCCC2)c(-c2ccc(Cl)cc2)c1S(=O)(=O)c1ccccc1	-64.2*	-7.0%	?	14.2%	-0.5%
O=C(N/N=C/c1cc2ccccc2nc1Cl)[C@H]1C[C@@H]1c1ccccc1	-38.7	0.366µM*	?	-20.0%	?
COc1ccc(-c2cn(-c3ccc(C)cc3C)c(=O)[nH]2)cc1OC	-30.7	/	11.2µM*	-17.3%	/
CC(OC(=O)c1cccc(-n2cnnn2)c1)c1nc2ccccc2c(=O)[nH]1 (stereo not given)	-64.7*	/	-8.4%	?	/
O=C(CCc1ccccc1)Nc1ccc2ccccc2n1	48.3	?	?	0.0%	?
O=C(Nc1nnc(C2=COCCO2)o1)c1ccc(Cl)cc1	-38.9	-25.0%	-1.2%	20.0%	3.9%
C=C(CO[C@@H]1C=C[C@@H](c2ccccc2)O[C@@H]1CO)c1ccccc1	/	/	/	/	-2.0%[14.2 µM]
